For some of these results: Entries with a potency or affinity are not part of this list.
Tests used:
Set-up in all cases: scale not given: direction of the effect not stated beside the values
[1] = target: Protein translocase subunit SecA (Escherichia coli (strain K12)) (UniProt P10408); experiment: Assay to Identify E. coli SecA ATPase Inhibitors; type: functional; conditions: 30 µM
[2] = target: T1, Ubiquitin-activating enzyme e1, putative (Leishmania donovani (strain BPK282A1)) (UniProt E9BSI1); experiment: Leishmania donovani Ubiquitin Activating Enzyme (LdE1); type: functional; conditions: 30 µM
T1 sequence (whole entry): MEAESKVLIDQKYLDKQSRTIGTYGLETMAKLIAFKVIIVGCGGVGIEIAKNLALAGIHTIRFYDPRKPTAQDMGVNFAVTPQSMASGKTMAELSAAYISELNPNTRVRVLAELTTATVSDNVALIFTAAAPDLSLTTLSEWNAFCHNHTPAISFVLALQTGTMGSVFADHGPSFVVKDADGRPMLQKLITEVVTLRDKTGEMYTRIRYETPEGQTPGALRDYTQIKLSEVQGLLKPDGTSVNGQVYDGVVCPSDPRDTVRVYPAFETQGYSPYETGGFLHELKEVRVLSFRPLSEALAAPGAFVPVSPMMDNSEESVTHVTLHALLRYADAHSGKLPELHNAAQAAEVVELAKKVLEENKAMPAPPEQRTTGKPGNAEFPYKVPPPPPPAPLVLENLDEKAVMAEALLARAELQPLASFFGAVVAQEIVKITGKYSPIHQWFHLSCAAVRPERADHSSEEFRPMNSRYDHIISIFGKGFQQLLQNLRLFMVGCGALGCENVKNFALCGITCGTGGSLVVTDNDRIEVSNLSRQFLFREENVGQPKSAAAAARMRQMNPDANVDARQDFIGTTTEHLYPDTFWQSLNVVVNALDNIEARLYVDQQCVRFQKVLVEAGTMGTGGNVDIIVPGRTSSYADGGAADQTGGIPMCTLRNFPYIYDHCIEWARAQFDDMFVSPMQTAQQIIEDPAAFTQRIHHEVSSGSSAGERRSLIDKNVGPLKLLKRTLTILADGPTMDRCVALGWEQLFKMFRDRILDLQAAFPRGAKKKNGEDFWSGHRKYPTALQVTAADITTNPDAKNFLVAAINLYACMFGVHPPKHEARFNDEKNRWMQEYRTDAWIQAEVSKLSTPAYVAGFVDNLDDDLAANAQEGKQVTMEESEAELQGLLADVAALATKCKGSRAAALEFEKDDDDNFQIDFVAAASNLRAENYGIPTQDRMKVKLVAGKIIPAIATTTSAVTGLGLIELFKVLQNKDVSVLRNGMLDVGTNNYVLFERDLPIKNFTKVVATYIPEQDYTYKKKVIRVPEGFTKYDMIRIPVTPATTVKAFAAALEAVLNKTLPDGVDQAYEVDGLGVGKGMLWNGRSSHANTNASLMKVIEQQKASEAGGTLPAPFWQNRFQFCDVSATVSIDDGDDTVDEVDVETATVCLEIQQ

[3] = target: AMP-activated protein kinase, AMPK (Homo sapiens) (UniProt P54646+O43741+P54619+Q9UGJ0+Q9Y478+Q13131+Q9UGI9); experiment: AMP-dependent Kinase enzyme assay. An in vitro enzyme assay that detects ADP turnover that is directly proportional to AMPK activity. This uses naive AMPK that is activated during the assay with MK-8722; type: functional; conditions: 30 µM
[4] = target: Sialic acid-binding Ig-like lectin 9 (Homo sapiens) (UniProt Q9Y336); experiment: Hs-Siglec9 ALPHAscreen SOP 20170721; conditions: 10 µM
Trypanosoma cruzi = experiment: Trypanosoma cruzi phosphomannomutase and mannose-1-phosphate guanylyltransferase assay; type: functional; conditions: 10 µM
[5] = target: T2, Arginase-2, mitochondrial (Homo sapiens) (UniProt P78540); experiment: in vitro enzyme assay to detect the production of urea directly proportional to the activity of Arginase II; type: functional; conditions: 33.3 µM; further: in the data most compounds retested in dose-response had high values
T2 sequence (whole entry): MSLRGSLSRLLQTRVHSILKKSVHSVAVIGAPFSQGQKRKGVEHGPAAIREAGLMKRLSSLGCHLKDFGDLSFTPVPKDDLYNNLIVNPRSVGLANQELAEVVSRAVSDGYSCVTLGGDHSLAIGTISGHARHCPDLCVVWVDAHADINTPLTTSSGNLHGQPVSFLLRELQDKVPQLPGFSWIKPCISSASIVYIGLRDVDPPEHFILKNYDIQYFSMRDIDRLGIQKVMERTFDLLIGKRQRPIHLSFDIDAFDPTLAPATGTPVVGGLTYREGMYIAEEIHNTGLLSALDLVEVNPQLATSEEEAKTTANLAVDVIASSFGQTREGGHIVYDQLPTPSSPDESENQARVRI

[6] = target: T3, Proteasome subunit beta (Trypanosoma cruzi) (UniProt O96673); experiment: Trypanosoma cruzi proteasome chymotrypsin-like activity (TcProtChymo) assay.; further: in the data most compounds retested in dose-response had high values; type: functional; conditions: 9.37 µM
T3 sequence (whole entry): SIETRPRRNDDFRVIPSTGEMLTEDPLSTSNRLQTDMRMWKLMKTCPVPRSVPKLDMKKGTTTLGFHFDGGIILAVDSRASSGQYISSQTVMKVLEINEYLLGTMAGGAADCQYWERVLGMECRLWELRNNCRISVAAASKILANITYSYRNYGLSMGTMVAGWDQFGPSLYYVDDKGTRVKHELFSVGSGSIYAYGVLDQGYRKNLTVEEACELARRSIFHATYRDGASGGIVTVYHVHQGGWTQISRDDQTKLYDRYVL

Homo sapiens = species on record: Homo sapiens; experiment: To identify inhibition of the IFN signalling (Jak-Stat) pathway via expression of an eGFP reporter gene under the control of an IFN-stimulated response element (ISRE) containing MxA promoter.; type: functional; conditions: 30 µM
[7] = target: T4, Tyrosyl-tRNA synthetase, putative (Trypanosoma cruzi (strain CL Brener)) (UniProt Q4DSP6); experiment: Trypanosoma cruzi tyrosyl tRNA synthetase (TcYRS) _High Tyrosine SOP; type: functional; conditions: 30 µM; further: in the data most compounds retested in dose-response had high values
T4 sequence (whole entry): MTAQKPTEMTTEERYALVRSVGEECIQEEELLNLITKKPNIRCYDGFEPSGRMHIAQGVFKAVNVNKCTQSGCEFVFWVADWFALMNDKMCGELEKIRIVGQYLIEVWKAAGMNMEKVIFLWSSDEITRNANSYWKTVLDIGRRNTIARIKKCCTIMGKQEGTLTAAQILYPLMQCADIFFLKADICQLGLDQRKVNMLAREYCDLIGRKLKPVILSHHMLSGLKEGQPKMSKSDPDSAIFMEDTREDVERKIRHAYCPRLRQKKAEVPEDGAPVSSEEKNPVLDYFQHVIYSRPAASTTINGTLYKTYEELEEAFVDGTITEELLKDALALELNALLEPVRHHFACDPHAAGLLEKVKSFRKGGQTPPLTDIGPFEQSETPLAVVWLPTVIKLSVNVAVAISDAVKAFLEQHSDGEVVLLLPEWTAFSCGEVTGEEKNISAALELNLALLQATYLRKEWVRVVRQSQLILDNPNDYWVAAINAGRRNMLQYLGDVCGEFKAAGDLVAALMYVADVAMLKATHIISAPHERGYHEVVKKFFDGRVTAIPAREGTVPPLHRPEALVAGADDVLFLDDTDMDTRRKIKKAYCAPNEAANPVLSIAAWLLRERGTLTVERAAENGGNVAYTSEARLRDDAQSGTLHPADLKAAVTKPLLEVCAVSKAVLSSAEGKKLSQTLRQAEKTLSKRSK

[8] = target: T4, Tyrosyl-tRNA synthetase, putative (Trypanosoma cruzi (strain CL Brener)); experiment: Trypanosoma cruzi tyrosyl tRNA synthetase (TcYRS) SOP; type: functional; conditions: 30 µM
[9] = target: Chromo domain-containing protein 1 (Saccharomyces cerevisiae (strain ATCC 204508 / S288c) (Baker's yeast)) (UniProt P32657); experiment: ScCHD-1 Enzyme Inhibition Assay; type: functional; conditions: 30 µM; further: in the data most compounds retested in dose-response had high values
Chain of Chromo domain-containing protein 1 (Saccharomyces cerevisiae (strain ATCC 204508 / S288c) (Baker's yeast)) (P32657 whole entry, the tested form may be a part): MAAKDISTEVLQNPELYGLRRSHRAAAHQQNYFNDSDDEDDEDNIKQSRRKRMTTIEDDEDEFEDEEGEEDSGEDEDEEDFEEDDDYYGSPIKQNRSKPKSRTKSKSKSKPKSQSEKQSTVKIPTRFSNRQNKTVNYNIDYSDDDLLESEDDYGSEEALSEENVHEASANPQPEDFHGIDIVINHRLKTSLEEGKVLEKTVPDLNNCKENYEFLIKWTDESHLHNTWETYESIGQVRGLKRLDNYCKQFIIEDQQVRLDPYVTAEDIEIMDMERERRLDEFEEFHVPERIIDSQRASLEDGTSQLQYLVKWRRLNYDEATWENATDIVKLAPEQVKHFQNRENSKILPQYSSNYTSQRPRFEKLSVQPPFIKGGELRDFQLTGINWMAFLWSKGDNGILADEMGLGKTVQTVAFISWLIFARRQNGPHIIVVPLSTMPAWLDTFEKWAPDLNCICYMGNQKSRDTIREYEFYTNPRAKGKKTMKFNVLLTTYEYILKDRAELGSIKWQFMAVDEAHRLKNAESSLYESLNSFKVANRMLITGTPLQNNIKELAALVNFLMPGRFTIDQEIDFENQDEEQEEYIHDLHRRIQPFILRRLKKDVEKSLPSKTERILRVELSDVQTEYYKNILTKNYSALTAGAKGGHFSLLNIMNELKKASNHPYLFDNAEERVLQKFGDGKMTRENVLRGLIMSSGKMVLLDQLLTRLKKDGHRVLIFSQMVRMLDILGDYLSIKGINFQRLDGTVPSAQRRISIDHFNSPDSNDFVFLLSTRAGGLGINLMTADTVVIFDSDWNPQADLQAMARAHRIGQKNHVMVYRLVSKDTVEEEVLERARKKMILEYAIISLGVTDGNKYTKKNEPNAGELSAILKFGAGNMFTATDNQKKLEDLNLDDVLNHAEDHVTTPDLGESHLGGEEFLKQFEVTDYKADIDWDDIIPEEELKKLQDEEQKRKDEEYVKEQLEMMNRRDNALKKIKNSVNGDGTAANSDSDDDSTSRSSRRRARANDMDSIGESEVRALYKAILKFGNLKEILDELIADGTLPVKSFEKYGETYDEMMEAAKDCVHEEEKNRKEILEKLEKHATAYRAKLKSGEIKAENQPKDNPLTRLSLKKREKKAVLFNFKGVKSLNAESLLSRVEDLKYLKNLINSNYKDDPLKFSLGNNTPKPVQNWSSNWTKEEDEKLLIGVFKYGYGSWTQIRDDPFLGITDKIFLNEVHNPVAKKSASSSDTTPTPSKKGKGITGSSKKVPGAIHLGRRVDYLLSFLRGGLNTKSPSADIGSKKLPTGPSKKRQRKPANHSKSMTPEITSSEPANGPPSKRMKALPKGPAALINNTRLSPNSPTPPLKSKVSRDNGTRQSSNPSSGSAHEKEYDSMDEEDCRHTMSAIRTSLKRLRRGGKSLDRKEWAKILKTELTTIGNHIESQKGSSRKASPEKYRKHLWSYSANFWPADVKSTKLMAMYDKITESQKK

Chain of Protein translocase subunit SecA (Escherichia coli (strain K12)) (P10408 whole entry): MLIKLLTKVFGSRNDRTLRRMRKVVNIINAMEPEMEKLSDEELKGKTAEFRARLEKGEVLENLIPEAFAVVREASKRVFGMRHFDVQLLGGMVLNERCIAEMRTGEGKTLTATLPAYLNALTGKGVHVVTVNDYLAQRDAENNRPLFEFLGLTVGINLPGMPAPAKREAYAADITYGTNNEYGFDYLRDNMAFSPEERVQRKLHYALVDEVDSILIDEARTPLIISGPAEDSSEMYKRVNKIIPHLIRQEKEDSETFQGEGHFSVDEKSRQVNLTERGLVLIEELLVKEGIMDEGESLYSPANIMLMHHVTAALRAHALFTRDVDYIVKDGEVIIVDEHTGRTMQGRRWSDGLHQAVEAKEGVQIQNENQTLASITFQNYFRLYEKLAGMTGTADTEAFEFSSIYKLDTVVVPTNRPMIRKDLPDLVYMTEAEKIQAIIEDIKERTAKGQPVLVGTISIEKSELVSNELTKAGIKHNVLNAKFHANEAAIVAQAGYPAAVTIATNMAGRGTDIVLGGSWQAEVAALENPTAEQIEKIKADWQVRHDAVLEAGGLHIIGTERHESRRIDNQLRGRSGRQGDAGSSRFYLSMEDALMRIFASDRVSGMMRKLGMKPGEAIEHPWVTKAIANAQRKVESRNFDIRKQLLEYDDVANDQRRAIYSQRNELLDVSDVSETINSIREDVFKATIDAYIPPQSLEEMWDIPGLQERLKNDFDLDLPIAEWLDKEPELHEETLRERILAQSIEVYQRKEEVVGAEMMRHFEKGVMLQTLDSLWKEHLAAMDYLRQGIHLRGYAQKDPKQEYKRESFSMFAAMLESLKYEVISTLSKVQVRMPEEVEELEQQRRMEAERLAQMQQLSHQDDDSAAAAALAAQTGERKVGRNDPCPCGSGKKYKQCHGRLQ
Chain of Sialic acid-binding Ig-like lectin 9 (Homo sapiens) (Q9Y336 whole entry): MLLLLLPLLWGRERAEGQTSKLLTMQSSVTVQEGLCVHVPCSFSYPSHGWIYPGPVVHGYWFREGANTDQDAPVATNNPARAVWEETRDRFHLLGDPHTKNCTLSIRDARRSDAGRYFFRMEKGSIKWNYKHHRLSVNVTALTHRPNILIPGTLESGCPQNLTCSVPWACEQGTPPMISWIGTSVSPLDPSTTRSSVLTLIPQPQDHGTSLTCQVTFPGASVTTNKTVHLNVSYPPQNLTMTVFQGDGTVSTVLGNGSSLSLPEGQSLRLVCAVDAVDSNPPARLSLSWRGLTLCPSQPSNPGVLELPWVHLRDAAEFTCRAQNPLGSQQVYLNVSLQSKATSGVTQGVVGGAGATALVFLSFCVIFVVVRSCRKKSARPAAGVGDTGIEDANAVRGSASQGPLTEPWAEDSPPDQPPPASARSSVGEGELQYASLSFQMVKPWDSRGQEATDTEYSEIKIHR

`O=C(NCc1ccc(-c2ccn[nH]2)cc1)N1CCC(N2CCCC2)C1` (stereo not drawn) gave a Percent Effect [1] of -6.43%, a Percent Effect [2] of 2.63% and a Percent Effect [3] of -5.77%. The Percent Effect [4] was 6.24%, the Percent Effect (Trypanosoma cruzi) was 1.59% and the Percent Effect [5] was -5.4%. For the same molecule, the Percent Effect [6] was 4.65%, the Percent Effect (Homo sapiens) was 5.01% and the Percent Effect [7] was 10.3%. The Percent Effect [8] was 18.5% and the Percent Effect [9] was 1.9%.
Work on `Cn1cc(C(=O)NC[C@@H]2OC[C@H]3CN(Cc4ccco4)CC[C@H]32)cn1` yielded a Percent Effect [1] of 1.17%, a Percent Effect [2] of 8.22% and a Percent Effect [3] of -8.23%. The Percent Effect [4] was 6.71%, the Percent Effect (Trypanosoma cruzi) was 5.75% and the Percent Effect [5] was -2.79%. For the same molecule, the Percent Effect [6] was 8.3%, the Percent Effect (Homo sapiens) was 17% and the Percent Effect [7] was 3.12%. The Percent Effect [8] was 11.1% and the Percent Effect [9] was -3.21%.
For `COc1ccccc1CC(=O)NS(C)(=O)=O`, the Percent Effect [1] was -4.83%, the Percent Effect [2] was 5.2% and the Percent Effect [3] was 1.28%. For the same molecule, the Percent Effect [4] was 1.8%, the Percent Effect (Trypanosoma cruzi) was -1.87% and the Percent Effect [5] was -1.42%. The Percent Effect [6] was 7.6%, the Percent Effect (Homo sapiens) was 20.4% and the Percent Effect [7] was 4.85%. It also gave a Percent Effect [8] of 14.6% and a Percent Effect [9] of -6.74%.
With `N#Cc1cnn(-c2ccc(C(=O)Nc3ccccn3)cc2)c1N` the Percent Effect [1] was -1.12%, the Percent Effect [2] was 17.7% and the Percent Effect [3] was 3.05%. The Percent Effect [4] was -10.6%, the Percent Effect (Trypanosoma cruzi) was 7.65% and the Percent Effect [5] was -6.46%. The Percent Effect [6] was 19.7%, the Percent Effect (Homo sapiens) was 8.19% and the Percent Effect [7] was 13.3%. The Percent Effect [8] was 29.1% and the Percent Effect [9] was -3.72%.
`CSc1nccn1-c1cccc(C(=O)NCC2CC2)c1` was tested, and the Percent Effect [1] was -4.93%, the Percent Effect [2] was 7.89% and the Percent Effect [3] was 0.0421%. The Percent Effect [4] was 2.24%, the Percent Effect (Trypanosoma cruzi) was 6.82% and the Percent Effect [5] was -1.44%. The Percent Effect [6] was 3.13%, the Percent Effect (Homo sapiens) was 2.37% and the Percent Effect [7] was 5.42%. For the same molecule, the Percent Effect [8] was 13.6% and the Percent Effect [9] was 2.32%.
`COc1cc(CNC(=O)CNc2cc(Cl)ccc2OC)ccn1` was tested, and the Percent Effect [1] was -4.04%, the Percent Effect [2] was 0% and the Percent Effect [3] was -0.0708%. The Percent Effect [4] was 2.86%, the Percent Effect (Trypanosoma cruzi) was -2.55% and the Percent Effect [5] was 0.802%. It also gave a Percent Effect [6] of 3.6%, a Percent Effect (Homo sapiens) of 9.38% and a Percent Effect [7] of -4.43%. The Percent Effect [8] was 3.7% and the Percent Effect [9] was 0.373%.
Work on `Fc1ccc(CN2CCCC(c3nnc(-c4cnccn4)o3)C2)cc1F` (stereo not drawn) yielded a Percent Effect [1] of -9.81%, a Percent Effect [2] of 14.9% and a Percent Effect [3] of -1.12%. It also gave a Percent Effect [4] of 9.24%, a Percent Effect (Trypanosoma cruzi) of -0.198% and a Percent Effect [5] of -3.02%. The Percent Effect [6] was 12%, the Percent Effect (Homo sapiens) was 1.34% and the Percent Effect [7] was 6.45%. It also gave a Percent Effect [8] of 14.3% and a Percent Effect [9] of -26.6%.
In the case of `CNS(=O)(=O)c1cccc(C(C)NCc2ccccc2)c1` (stereo not drawn), the Percent Effect [1] is reported as -0.281%, the Percent Effect [2] is reported as -2.7% and the Percent Effect [3] is reported as 1.68%. For the same molecule, the Percent Effect [4] was -2.19%, the Percent Effect (Trypanosoma cruzi) was -5.08% and the Percent Effect [5] was 1.67%. For the same molecule, the Percent Effect [6] was 3.63%, the Percent Effect (Homo sapiens) was -5.59% and the Percent Effect [7] was 2.97%. It also gave a Percent Effect [8] of 1.22% and a Percent Effect [9] of -1.16%.

Source: ChEMBL document CHEMBL3988442, “University of Dundee, Small-Polar-MMV Screening Library” (2021)
